From the OligoGym collection

molecular target: PRSS27; experiment: pooled miR-30 sensor sort-seq; sequence = guide strand; conditions: shRNA
Also: reference of the scale not given here.

| Sequence | sensor-assay potency score (higher = more potent) |
| --- | --- |
| TTACAAATGAGTCTGGTGGGGC | -0.115 |
| TTGCTGTAGAGCAGGTTGCACT | -1.36 |
| TCATTCTTGATGGTTTTGGGTT | -0.872 |
| ATACATAGCGTGTGGTCCCGGC | -0.586 |
| TACAGGGACGTCTCAGAGGTGT | -0.7 |
| TGCAGTTTGGGGATGATCCGAT | 0.0447 |
| AAACTCGGTGTCTTTGCTGTAG | -0.247 |
| TAGAGCAGGTTGCACTTGGGTG | -0.65 |
| TTTGCTGTAGAGCAGGTTGCAC | -0.973 |
| TGACACGGATGTAGACACCTGG | -0.413 |

molecular target: PRSS35; experiment: as above; conditions: shRNA

| Sequence | sensor-assay potency score (higher = more potent) |
| --- | --- |
| TTACCATCATCTTAGCATCTGC | -0.234 |
| TCACATTTAATACACAACCAGC | -0.906 |
| TTGGATTCGTCGGACACACTGC | -0.732 |
| TTCCTCATCTTCAACAACCCTA | 0.185 |
| TACACCTGTCTCTTTCTCCTAA | -0.12 |
| TAATACACAACCAGCATCCTAT | -0.461 |
| AAATCTTGAACTTTCACCCTGG | 0.84 |
| TTGTCCAAGATGCTGAACCTGC | -0.668 |
| TAGAACAAACTATTTCTCCCAT | 0.0739 |
| TTTCTTTTTGTGAGCACGCTTC | -0.433 |
| TTGAGTCGGCTCAAGAACCAAA | -0.83 |
| TAACTTTCTGTCTCTATTCTGA | -0.225 |
